The nature of assay [1]: qHTS RealTime-Glo MT Cell Viability Assay in HepG2 cells - 40 hour (AID 1224870). Also: nearly all actives have a fitted effect of over 50% in size. Also: potency is read from the fitted curve at half-maximal effect. Summed up: (§1)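 Real-time viability: cells seeded at 600 per well together with NanoLuc and cell-permeant prosubstrate, compounds added after 5 h incubation. Luminescence tracked at 0, 8, 16, 24, 32 and 40 h of exposure.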
A general note: qHTS replaces the single test concentration by a dilution series.

Assay [2] in a line: A CellTox Green Cytotoxicity Assay to monitor cytotoxicity in HEK293 cells - 40 hour (AID 1224871). Also: nearly all actives have a fitted effect of over 45% in size. Also: potency is read from the fitted curve at half-maximal effect. The essentials:
(§2)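 Homogeneous no-lysis format: HEK293 cell suspension mixed with CellTox Green reagent, seeded, incubated 5 h at 37 C/5% CO2, then dosed by pintool with compound in DMSO.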

Assay [3] is described as follows: qHTS RealTime-Glo MT Cell Viability Assay in HEK293 cells - 16 hour (AID 1224872). Also: nearly all actives have a fitted effect of over 50% in size. Also: potency is read from the fitted curve at half-maximal effect. Summed up:
(§3)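 HEK293 cells were seeded at 600 cells/well together with NanoLuc luciferase and cell-permeant prosubstrate, preincubated 5 h at 37 C/5% CO2, then given compound in DMSO by pintool. Luminescence from viable-cell prosubstrate reduction was read repeatedly over 40 h.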

A short description of assay [4]: qHTS RealTime-Glo MT Cell Viability Assay in HepG2 cells - 8 hour (AID 1224873). Also: nearly all actives have a fitted effect of over 55% in size. Also: potency is read from the fitted curve at half-maximal effect. The essentials: as §1
Assay [5] is described as follows: qHTS RealTime-Glo MT Cell Viability Assay in HEK293 cells - 40 hour (AID 1224874). Also: nearly all actives have a fitted effect of over 50% in size. Also: potency is read from the fitted curve at half-maximal effect. Conditions: RealTime-Glo luminescence; max response: hits give low values. Summed up: (§4)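 Measured as luminescence from the same continuously cultured HEK293 wells at successive time points (0, 8, 16, 24, 32, 40 h) after compound addition. Reagent present from seeding; dosing at 5 h; incubation 37 C.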

Assay [6] can be described thus: A CellTox Green Cytotoxicity Assay to monitor cytotoxicity in HEK293 cells - 24 hour (AID 1224875). Also: series mostly up to about 77 µM; nearly all actives have a fitted effect of over 45% in size. Summed up:
as §2

The nature of assay [7]: A CellTox Green Cytotoxicity Assay to monitor cytotoxicity in HepG2 cells - 16 hour (AID 1224876). Also: nearly all actives have a fitted effect of over 45% in size. Also: potency is read from the fitted curve at half-maximal effect. The essentials:
(§5)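 Fluorescent DNA-binding dye, 600 HepG2 cells/well, 5 h preincubation then compound in DMSO; same plates read at 0–40 h, 37 C.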

Assay [8] in a line: A CellTox Green Cytotoxicity Assay to monitor cytotoxicity in HepG2 cells - 24 hour (AID 1224878). Also: nearly all actives have a fitted effect of over 45% in size. Summed up:
as §5

Assay [9] in a line: qHTS RealTime-Glo MT Cell Viability Assay in HEK293 cells - 0 hour (AID 1224880). Summed up: as §4
A short description of assay [10]: A CellTox Green Cytotoxicity Assay to monitor cytotoxicity in HEK293 cells - 32 hour (AID 1224881). Also: nearly all actives have a fitted effect of over 40% in size. Also: potency is read from the fitted curve at half-maximal effect. The essentials: as §2
A short description of assay [11]: A CellTox Green Cytotoxicity Assay to monitor cytotoxicity in HepG2 cells - 0 hour (AID 1224882). Also: nearly all actives have a fitted effect of over 35% in size. The essentials: as §5
Assay [12] can be described thus: A CellTox Green Cytotoxicity Assay to monitor cytotoxicity in HepG2 cells - 32 hour (AID 1224883). Also: nearly all actives have a fitted effect of over 50% in size. Also: potency is read from the fitted curve at half-maximal effect. Summed up:
as §5

A short description of assay [13]: A CellTox Green Cytotoxicity Assay to monitor cytotoxicity in HEK293 cells - 8 hour (AID 1224884). Also: nearly all actives have a fitted effect of over 35% in size. The essentials:
as §2

Assay [14] can be described thus: qHTS RealTime-Glo MT Cell Viability Assay in HepG2 cells - 16 hour (AID 1224885). Also: nearly all actives have a fitted effect of over 50% in size. Also: potency is read from the fitted curve at half-maximal effect. The essentials:
(§6)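 HepG2 cells were seeded at 600 cells/well together with NanoLuc luciferase and a cell-permeant prosubstrate, preincubated 5 h at 37 C/5% CO2, then pin-dosed with compounds in DMSO. Nonlytic luminescence from viable cells was read at each time point.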

Assay [15] is described as follows: qHTS RealTime-Glo MT Cell Viability Assay in HEK293 cells - 24 hour (AID 1224886). Also: nearly all actives have a fitted effect of over 50% in size. Also: potency is read from the fitted curve at half-maximal effect. Summed up:
as §3

Assay [16] in a line: qHTS RealTime-Glo MT Cell Viability Assay in HEK293 cells - 8 hour (AID 1224887). Also: nearly all actives have a fitted effect of over 50% in size. Also: potency is read from the fitted curve at half-maximal effect. Summed up: as §4
Assay [17] is described as follows: A CellTox Green Cytotoxicity Assay to monitor cytotoxicity in HEK293 cells - 16 hour (AID 1224888). Also: nearly all actives have a fitted effect of over 35% in size. The essentials: as §2
The nature of assay [18]: A CellTox Green Cytotoxicity Assay to monitor cytotoxicity in HepG2 cells - 40 hour (AID 1224879). Also: nearly all actives have a fitted effect of over 40% in size. The essentials:
as §5

Assay [19] in a line: qHTS RealTime-Glo MT Cell Viability Assay in HepG2 cells - 0 hour (AID 1224889). Also: nearly all actives have a fitted effect of over 50% in size. The essentials:
as §6

Assay [20] in a line: qHTS RealTime-Glo MT Cell Viability Assay in HepG2 cells - 32 hour (AID 1224877). Also: nearly all actives have a fitted effect of over 55% in size. Also: potency is read from the fitted curve at half-maximal effect. Summed up:
as §6

The record followed here is PubChem BioAssay (Tox21).

A number with no mark means an inactive call. Records with an inconclusive call do not appear. Calls of active or inactive are those of the source. Calls follow the shape of the dose curve; as a rule, active = well fitted curve in the direction sought with a large enough effect in the repeat runs; inconclusive = weak or mixed curves; inactive = no such curve, though single readings can be large; an effect the other way counts as inactive or inconclusive.
% is scaled to controls: 0 for no effect and ±100 for the full control effect.

`C[C@H]1C[C@H](O)c2ccsc2S1(=O)=O`: the Potency result in assay [1], in [2], in [3], in assay [4], in assay [6] and in [7] was “inactive” in each case. The Potency entry in [8], in assay [9], in assay [10], in assay [11], in assay [12] and in [13] was “inactive” throughout. Also, the Potency result in [14], in assay [15], in assay [16] and in assay [17] was “inactive” in each case. Moreover, the max response in [5] was 2.25%.

`NC(=O)c1ccncc1`: the Potency result in assay [1], in assay [2], in assay [3], in [4], in [6] and in [7] was “inactive” throughout. Further, the Potency result in [8], in assay [18], in assay [9], in [10], in assay [11] and in [12] was “inactive” each time. Moreover, the Potency entry in assay [14], in assay [15], in [16], in [17] and in assay [19] was “inactive” throughout. In addition, in [5], the max response is 6.51%.

As for `O=C(OCC(O)CO)c1ccccc1Nc1ccnc2cc(Cl)ccc12` (configuration not stated), the Potency result in assay [1], in assay [2], in [4], in assay [6], in assay [8] and in assay [18] was “inactive” in each case. For the same compound, the Potency result in assay [9], in [10], in assay [13], in assay [14] and in [17] was “inactive” in each case. Also, the Potency in assay [3] was 8.49 µM (active); in assay [5], 8.49 µM (active); in [12], 9.52 µM (active); in assay [15], 7.56 µM (active); in assay [16], 8.49 µM (active).

With `COC(=O)CCS`, the Potency result in assay [1], in [2], in assay [3], in assay [4], in assay [6] and in assay [7] was “inactive” throughout. For the same compound, the Potency result in assay [8], in assay [9], in assay [10], in assay [11], in assay [12] and in assay [13] was “inactive” throughout. The Potency result in [14], in assay [15], in [17] and in assay [19] was “inactive” in each case. Moreover, the max response in assay [5] was 21.6%.

On to `C=C(C)[C@@H]1CCC2=CCC[C@@H](C)[C@]2(C)C1`, for which the Potency entry in assay [1], in assay [2], in [3], in [4], in assay [6] and in [20] was “inactive” in each case. Besides, the Potency entry in assay [10], in assay [11], in [13], in assay [14], in assay [15] and in assay [16] was “inactive” in each case. In addition, the Potency entry in assay [17] is “inactive”. In addition, the max response in assay [5] was 0.724%.

Take `O=C(O)CCC(=O)C(=O)O`: the Potency entry in assay [1], in assay [2], in assay [3], in assay [6], in assay [7] and in [20] was “inactive” each time. In addition, the Potency result in [8], in [18], in assay [9], in [10], in assay [11] and in assay [12] was “inactive” throughout. The Potency entry in assay [13], in assay [14], in [15], in assay [16] and in [17] was “inactive” throughout. Also, in assay [5], the max response was 0.138%.

For `COC(=O)CS`, the Potency result in [1], in assay [2], in assay [3], in assay [4], in assay [6] and in assay [7] was “inactive” each time. For the same compound, the Potency entry in assay [8], in assay [18], in [9], in [10], in [11] and in assay [12] was “inactive” each time. Besides, the Potency result in assay [13], in assay [14], in assay [15], in [16], in assay [17] and in [19] was “inactive” each time. In addition, in assay [5], the max response was 0.933%.

On to `CC(=O)c1ccc([N+](=O)[O-])cc1`, for which the Potency result in assay [1], in assay [2], in assay [3], in assay [4], in assay [6] and in assay [7] was “inactive” in each case. For the same compound, the Potency result in [8], in assay [18], in assay [9], in assay [10], in [11] and in assay [12] was “inactive” in each case. Besides, the Potency entry in assay [14], in assay [15], in [16], in [17] and in [19] was “inactive” throughout. The max response in assay [5] is 11.2%.

For `OCCN1CCN(CCCN2c3ccccc3Sc3ccc(Cl)cc32)CC1`, the Potency is 23.9 µM (active) in assay [1]; 26.8 µM (active) in assay [2]; 23.9 µM (active) in assay [3]; 23.9 µM (active) in assay [4]; 23.9 µM (active) in assay [5]; 21.3 µM (active) in [7]. The Potency is 23.9 µM (active) in [20]; 26.8 µM (active) in assay [10]; 16.9 µM (active) in [12]; 23.9 µM (active) in [14]; 23.9 µM (active) in assay [15]. Also, the Potency entry in [11] was “inactive”.

As to `O=Cc1c2ccccc2c(Cl)c2ccccc12`, the Potency result in assay [1], in [2], in assay [3], in assay [4], in assay [6] and in [7] was “inactive” in each case. Further, the Potency entry in assay [20], in [8], in assay [18], in [9], in assay [10] and in assay [11] was “inactive” each time. Moreover, the Potency entry in [12], in [14], in assay [16], in [17] and in assay [19] was “inactive” each time.

For `CCC1(CO)COCOC1`, the Potency entry in assay [1], in [2], in assay [3], in [4], in assay [6] and in assay [7] was “inactive” each time. Moreover, the Potency result in [8], in [9], in [10], in assay [11], in assay [12] and in [13] was “inactive” throughout. Moreover, the Potency result in assay [14], in assay [15], in assay [16], in assay [17] and in assay [19] was “inactive” throughout. The max response in assay [5] was -7.69%.

`CCOC(=O)[C@H](CCc1ccccc1)N[C@@H](C)C(=O)N(CC(=O)O)C1Cc2ccccc2C1`: the Potency result in assay [1], in assay [2], in assay [3], in assay [6], in [7] and in assay [20] was “inactive” each time. Besides, the Potency result in [8], in assay [18], in assay [9], in [10], in assay [11] and in [12] was “inactive” each time. The Potency result in [13], in assay [14], in assay [15], in assay [16], in [17] and in assay [19] was “inactive” in each case. In assay [5], the max response is 5.01%.

In the case of `Cc1cccc(O)c1N`, the Potency entry in assay [1], in [2], in [3], in assay [4], in assay [6] and in [7] was “inactive” each time. Besides, the Potency result in assay [20], in assay [8], in [9], in assay [11], in assay [12] and in [13] was “inactive” in each case. The Potency result in assay [14], in assay [15], in [16] and in assay [17] was “inactive” throughout.

Take `O=[N+]([O-])c1ccc(Nc2ccc(Nc3ccccc3)c(S(=O)(=O)O)c2)c([N+](=O)[O-])c1`: the Potency entry in assay [1], in assay [2], in assay [3], in [4], in [6] and in assay [7] was “inactive” in each case. For the same compound, the Potency entry in [18], in [9], in assay [10], in assay [11], in assay [12] and in assay [14] was “inactive” each time. Further, the Potency result in [15], in [16] and in [17] was “inactive” in each case. In addition, the max response in assay [5] was 5.22%.

For the compound `CC(CN(C)C)C(C)(O)Cc1ccc(Cl)cc1` (configuration not stated), the Potency entry in assay [1], in [2], in assay [3], in [4], in assay [6] and in [20] was “inactive” in each case. The Potency entry in assay [8], in assay [9], in assay [10], in assay [12], in [13] and in [14] was “inactive” in each case. Also, the Potency result in [15], in [16], in assay [17] and in assay [19] was “inactive” throughout. Besides, the max response in assay [5] is -0.684%.
